# Several values for one entry are separate records, joined by “and”; a condition that tells them apart may be missing. Equal values may be shown once. Results filed as inconclusive are left out. A call without a number means that no potency is given here. Some structures have more than one record in an assay (separate samples or runs), and their calls can disagree. Activity calls are given as the source filed them. Unless noted, calls follow the shape of the full dose curve.
# What was measured:
# [1] = Nuclear factor erythroid 2-related factor 2/antioxidant responsive element (Nrf2/ARE) small molecule agonists: qHTS cell viability counter screen in human keratinocytes (AID 1919968; active = well fitted cell-killing curve with a large enough effect in the repeat runs; also: nearly all actives have a fitted effect of over 55% in size; also: potency is read from the fitted curve at half-maximal effect)
# Summary of the method: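 Cytotoxicity was multiplexed with the Nrf2/ARE luciferase assay in the same wells. Stably transfected HaCaT keratinocytes were treated with test compounds for 23 h at 37 C. Cell viability was then measured by CellTiter-Fluor fluorescence.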
# [2] = Nuclear factor erythroid 2-related factor 2/antioxidant responsive element (Nrf2/ARE) small molecule agonists: luciferase reporter gene qHTS assay in human keratinocytes (AID 1919969); also: nearly all actives have a fitted effect of over 35% in size; also: potency is read from the fitted curve at half-maximal effect
# [3] = G protein-coupled receptor (GPCR) small molecule agonists, calcium flux assay: HEK293 wild type cell line counter screen (AID 1920065)
# Summary of the method: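 Seed cells, incubate 18 h (37 C, 5% CO2); add calcium dye, 1 h at 37 C; pin-transfer compounds, ATP control or DMSO; read fluorescence 480/540 nm each second for 3 min.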
# [4] = p53 small molecule agonists, cell-based qHTS assay with human liver microsomes (AID 1963577)
# Summary of the method: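 p53RE-bla cells, 4,000/well, compound added after 5 h, with human liver microsomes 0.5 mg/mL and NADPH 0.5 mg/mL final; 16 h at 37 C, then LiveBLAzer 2 h RT, fluorescence.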
# [5] = p53 small molecule agonists, cell-based qHTS assay with rat liver microsomes (AID 1963578)
# Summary of the method: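 p53RE-bla cells, 4,000/well, pre-incubated 5 h, then given compounds plus rat liver microsomes (0.5 mg/mL final) and NADPH (0.5 mg/mL final). Incubation 16 h at 37 C; beta-lactamase reporter read by LiveBLAzer fluorescence after 2 h at room temperature.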
# [6] = p53 small molecule agonists, cell-based qHTS assay with rat liver microsomes: qHTS cell viability counter screen (AID 1963580); also: nearly all actives have a fitted effect of over 45% in size
# Summary of the method: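 Cytotoxicity counter screen: intracellular ATP measured by CellTiter-Glo luminescence in the same wells as the beta-lactamase reporter read, on HCT-116 p53RE-bla cells exposed 16 h at 37 C to compounds with rat liver microsomes and NADPH, each 0.5 mg/mL final.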
# [7] = p53 small molecule agonists, cell-based qHTS assay: qHTS cell viability counter screen (AID 1963581); also: nearly all actives have a fitted effect of over 45% in size
# Summary of the method: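 Viability was counter-screened in parallel with the p53 agonist reporter by measuring intracellular ATP luminescence in the same HCT-116 p53RE-bla wells after 16 h compound treatment at 37 C.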
# [8] = p53 small molecule agonists, cell-based qHTS assay (AID 1963582; active = well fitted activation curve with a large enough effect in the signal ratio in the repeat runs, not every such curve was filed as active; the % refers to the signal ratio)
# Summary of the method: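 Cells carrying a p53-responsive bla reporter are treated with test compounds for 16 h at 37 C; beta-lactamase activity is then detected with LiveBLAzer B/G FRET substrate after 2 h at room temperature.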
# [9] = target: 5-hydroxytryptamine receptor 2A (Homo sapiens) (UniProt P28223); assay: 5-hydroxytryptamine receptor 2A (HTR2A) small molecule antagonists, cell-based qHTS assay (AID 1963586); also: nearly all actives have a fitted effect of over 45% in size; also: potency is read from the fitted curve at half-maximal effect
# Chain of 5-hydroxytryptamine receptor 2A (Homo sapiens) (P28223 whole entry, looked up): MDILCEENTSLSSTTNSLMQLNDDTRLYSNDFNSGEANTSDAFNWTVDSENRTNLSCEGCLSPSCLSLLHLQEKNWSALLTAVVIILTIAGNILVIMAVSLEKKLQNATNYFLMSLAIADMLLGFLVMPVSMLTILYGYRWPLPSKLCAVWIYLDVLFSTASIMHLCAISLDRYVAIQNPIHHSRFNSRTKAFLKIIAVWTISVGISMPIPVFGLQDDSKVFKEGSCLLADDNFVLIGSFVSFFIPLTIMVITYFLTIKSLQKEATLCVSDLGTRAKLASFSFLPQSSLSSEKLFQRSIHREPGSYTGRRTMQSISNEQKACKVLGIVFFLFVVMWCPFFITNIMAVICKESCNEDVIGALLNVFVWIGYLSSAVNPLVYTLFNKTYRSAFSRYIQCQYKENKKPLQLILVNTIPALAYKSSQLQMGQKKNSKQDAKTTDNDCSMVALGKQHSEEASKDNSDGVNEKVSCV
# Summary of the method: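 CHO cells stably expressing human HTR2A were plated for 18 h at 37 C, then loaded with calcium dye for 1 h. Compounds were preincubated 5 min at room temperature before DOI (4 nM solution) was added. Kinetic fluorescence was read for 3 min.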
# [10] = target: 5-hydroxytryptamine receptor 2A (Homo sapiens) (UniProt P28223); assay: 5-hydroxytryptamine receptor 2A (HTR2A) small molecule agonists, cell-based qHTS assay (AID 1963587); also: nearly all actives have a fitted effect of over 30% in size; also: potency is read from the fitted curve at half-maximal effect
# Summary of the method: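 CHO cells stably expressing human HTR2A, plated 18 h, loaded with calcium dye 1 h at 37 C. Agonist mode: compounds added and intracellular calcium fluorescence recorded kinetically for 2 min at 1 sec intervals.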
# [11] = target: Muscarinic acetylcholine receptor M1 (Homo sapiens) (UniProt P11229); assay: Cholinergic receptor muscarinic 1 (CHRM1) small molecule antagonists, cell-based qHTS assay (AID 1963588); also: nearly all actives have a fitted effect of over 40% in size; also: potency is read from the fitted curve at half-maximal effect
# Chain of Muscarinic acetylcholine receptor M1 (Homo sapiens) (P11229 whole entry, looked up): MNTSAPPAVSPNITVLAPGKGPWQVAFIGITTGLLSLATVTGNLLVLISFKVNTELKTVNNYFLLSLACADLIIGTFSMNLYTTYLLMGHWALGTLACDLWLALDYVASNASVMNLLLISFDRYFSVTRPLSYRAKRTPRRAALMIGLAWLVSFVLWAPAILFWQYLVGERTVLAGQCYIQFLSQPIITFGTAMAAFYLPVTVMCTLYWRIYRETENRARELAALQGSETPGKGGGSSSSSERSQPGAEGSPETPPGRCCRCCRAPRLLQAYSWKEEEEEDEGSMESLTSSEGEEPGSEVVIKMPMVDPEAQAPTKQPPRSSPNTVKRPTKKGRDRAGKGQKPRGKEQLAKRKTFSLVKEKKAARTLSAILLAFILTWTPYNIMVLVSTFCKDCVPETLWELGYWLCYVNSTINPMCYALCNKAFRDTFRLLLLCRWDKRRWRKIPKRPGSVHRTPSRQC
# Summary of the method: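 Compounds were tested at 15 concentrations in three independent runs. Dye-loaded CHRM1-CHO cells were exposed 5 min at room temperature before stimulation by acetylcholine added at 50nM. Intracellular calcium was read kinetically on FDSS for 3 min.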
# [12] = target: Beta-2 adrenergic receptor (Homo sapiens) (UniProt P07550); assay: Adrenergic beta2 receptor (ADRB2) small molecule antagonists, cell-based qHTS assay (AID 1963592); also: series mostly up to about 92 µM; nearly all actives have a fitted effect of over 50% in size
# Chain of Beta-2 adrenergic receptor (Homo sapiens) (P07550 whole entry, looked up): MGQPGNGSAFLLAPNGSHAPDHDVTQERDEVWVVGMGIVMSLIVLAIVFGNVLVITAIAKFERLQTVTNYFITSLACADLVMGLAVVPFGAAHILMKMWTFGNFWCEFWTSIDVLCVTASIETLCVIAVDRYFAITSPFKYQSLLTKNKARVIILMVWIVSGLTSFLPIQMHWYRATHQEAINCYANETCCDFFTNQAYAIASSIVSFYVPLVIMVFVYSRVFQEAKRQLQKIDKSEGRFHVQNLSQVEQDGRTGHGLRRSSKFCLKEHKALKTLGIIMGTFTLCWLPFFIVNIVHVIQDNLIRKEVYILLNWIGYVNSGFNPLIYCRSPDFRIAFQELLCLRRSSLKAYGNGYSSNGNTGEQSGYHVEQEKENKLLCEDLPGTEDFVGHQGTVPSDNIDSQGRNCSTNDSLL
# Summary of the method: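 Assay format: CHO-ADRB2 cells, 18-20hr seeding at 37C/5% CO2, then compound plus 1nM isoproterenol agonist mix for 0.5hr RT. Homogeneous time-resolved fluorescence cAMP detection after 1hr, expressed as 665/615 nm ratio.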
# [13] = target: D(2) dopamine receptor (Homo sapiens) (UniProt P14416); assay: Dopamine D2 receptor (DRD2) small molecule agonists, cell-based qHTS assay (AID 1963594); also: nearly all actives have a fitted effect of over 35% in size
# Chain of D(2) dopamine receptor (Homo sapiens) (P14416 whole entry, looked up): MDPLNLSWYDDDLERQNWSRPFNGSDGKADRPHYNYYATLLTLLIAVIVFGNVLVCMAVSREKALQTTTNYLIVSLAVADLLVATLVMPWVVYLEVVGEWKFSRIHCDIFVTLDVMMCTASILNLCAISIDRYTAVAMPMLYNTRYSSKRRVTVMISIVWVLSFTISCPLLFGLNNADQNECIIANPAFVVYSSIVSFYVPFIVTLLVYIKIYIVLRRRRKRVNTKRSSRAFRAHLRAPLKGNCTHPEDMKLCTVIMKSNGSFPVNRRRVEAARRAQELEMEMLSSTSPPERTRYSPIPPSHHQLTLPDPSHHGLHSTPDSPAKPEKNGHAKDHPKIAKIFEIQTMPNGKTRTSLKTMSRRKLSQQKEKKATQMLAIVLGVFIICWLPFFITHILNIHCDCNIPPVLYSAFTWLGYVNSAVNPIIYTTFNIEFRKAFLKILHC
# Summary of the method: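 HEK293 cells stably expressing human DRD2, pre-treated with PDE inhibitor Ro20-1724 (0.1 mM final) and compound 10 min at room temperature, then stimulated with NKH477 (200nM […]) for 30 min. cAMP read by HTRF (665/620 nm).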
# [14] = target: D(2) dopamine receptor (Homo sapiens) (UniProt P14416); assay: Dopamine D2 receptor (DRD2) small molecule antagonists, cell-based qHTS assay (AID 1963595; active = well fitted inhibition curve with a large enough effect in the signal ratio in the repeat runs, with a control signal flat; the % refers to the signal ratio)
# Summary of the method: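 DRD2-HEK293; 0.1 mM Ro20-1724; cpd 10 min RT; NKH477 200 nM + quinpirole 12 nM, 30 min RT; HTRF cAMP (cAMP-d2/anti-cAMP cryptate), 665/620 nm ratio after 1 h.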
# [15] = p53 small molecule agonists, cell-based qHTS assay with human liver microsomes: qHTS cell viability counter screen (AID 1963579); also: nearly all actives have a fitted effect of over 45% in size; also: potency is read from the fitted curve at half-maximal effect
# Summary of the method: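 p53RE-bla cells, 4,000/well, dosed 5 hours after plating, with human liver microsomes (0.5 mg/mL final) plus NADPH (0.5 mg/mL final), 16 hours at 37 C. Viability read as CellTiter-Glo luminescence after 30 min at room temperature.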
# [16] = target: Muscarinic acetylcholine receptor M1 (Homo sapiens) (UniProt P11229); assay: Cholinergic receptor muscarinic 1 (CHRM1) small molecule agonists, cell-based qHTS assay (AID 1963589); also: nearly all actives have a fitted effect of over 35% in size
# Summary of the method: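 Cells were plated and incubated 18 h at 37 C/5% CO2, loaded with calcium dye for 1 h at 37 C, then treated with compounds in DMSO. Fluorescence was recorded kinetically at 1 sec intervals.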
# [17] = cAMP Responsive Elements (CRE) small molecule agonists, cell-based qHTS assay (AID 1963590)
# Summary of the method: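 Cells carrying a CRE-driven beta-lactamase reporter (HEK 293T) are seeded, incubated overnight (18 h), and treated with test compounds for 3 h at 37 C; reporter activity is then detected with a FRET substrate after 2 h at room temperature.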
# [18] = cAMP Responsive Elements (CRE) small molecule antagonists, cell-based qHTS assay (AID 1963591; active = well fitted inhibition curve with a large enough effect in the signal ratio in the repeat runs, not every such curve was filed as active; the % refers to the signal ratio)
# Summary of the method: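 Cells (CRE-bla HEK 293T, DMEM with 10% dialyzed FBS and 25 mM HEPES) are seeded and incubated 18 h. Compounds are added with NKH477 agonist at 0.25 uM final for 3 h, then FRET substrate for 2 h.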
# [19] = target: Beta-2 adrenergic receptor (Homo sapiens) (UniProt P07550); assay: Adrenergic beta2 receptor (ADRB2) small molecule agonists, cell-based qHTS assay (AID 1963593);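 also: CHO cells stably overexpressing human ADRB2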
# Summary of the method: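 CHO cells stably over-expressing ADRB2 were plated overnight at 37C, then dosed with compounds plus a stimulation mix containing 100uM IBMX and 25uM Ro-20-1724 for 0.5hr at room temperature. cAMP was measured by HTRF competition, 1hr.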
SMILES,Potency [1],Potency [2],Potency [3],Potency [4],Potency [5],Potency [6],Potency [7],Potency [8],Potency [9],Potency [10],Potency [11],Potency [12],Potency [13],Potency [14],Potency [15],Potency [16],Potency [17],Potency [18],Potency [19]
Nc1ccccc1N,inactive,31.4 µM (active) and 7.7 µM (active),inactive,inactive,inactive,inactive,inactive,inactive,inactive,50.1 µM (active) and 30.9 µM (active),inactive,inactive,inactive,inactive,,,,,
Cc1ncsc1CCO,inactive,inactive,inactive,inactive,inactive,inactive,inactive,inactive,,inactive,inactive,inactive,inactive,inactive,inactive,inactive,inactive,inactive,inactive
Cc1ccc(C(=O)c2cc(O)c(O)c([N+](=O)[O-])c2)cc1,30.6 µM (active),inactive,inactive,inactive,inactive,inactive,inactive,inactive,inactive,,inactive,inactive,inactive,inactive,45.8 µM (active) and inactive,inactive,,,inactive
CC1(C)COCN1,inactive,inactive,inactive,inactive,inactive,inactive,,inactive,inactive,inactive,inactive,inactive,inactive,inactive,inactive,inactive,inactive,inactive,
CCCCCCCCC1CCC(=O)O1 (stereo not drawn),inactive,inactive,inactive,inactive,inactive,,inactive,inactive,inactive,inactive,inactive,inactive,inactive,inactive,inactive,inactive,inactive,inactive,
CCOC(=O)NCCC[Si](OCC)(OCC)OCC,inactive,inactive,inactive,inactive,inactive,inactive,inactive,inactive,inactive,,inactive,inactive,inactive,inactive,inactive,inactive,inactive,inactive,inactive
Oc1ccc(O)c2c(O)cccc12,inactive,inactive,inactive,inactive,inactive,inactive,inactive,inactive,inactive,inactive,inactive,inactive,inactive,inactive,inactive,inactive,inactive,inactive,
CC(=O)OCCN(CCOC(C)=O)c1ccc(N=Nc2ccc([N+](=O)[O-])cc2C#N)cc1,inactive,inactive,inactive,inactive,inactive,,inactive,inactive,inactive,inactive,inactive,,,inactive,inactive,inactive,inactive,inactive,inactive
CCOC(/C=C(\C)CCC=C(C)C)OCC,inactive,inactive,inactive,inactive,inactive,,,inactive,,inactive,inactive,inactive,inactive,inactive,inactive,inactive,inactive,inactive,inactive
O=C(O)CCCCCC(=O)O,inactive,inactive,inactive,inactive,inactive,inactive,inactive,inactive,inactive,inactive,inactive,inactive,,inactive,inactive,inactive,inactive,inactive,
COC(=O)c1ccccc1C(=O)c1ccc(OCCN2CCCCC2)cc1,inactive,inactive,inactive,inactive,inactive,inactive,inactive,inactive,inactive,inactive,36.5 nM (active),inactive,,inactive,,inactive,inactive,inactive,
CCCCCc1cccc(=O)o1,inactive,inactive,inactive,inactive,inactive,inactive,inactive,inactive,inactive,inactive,,inactive,inactive,inactive,inactive,,,inactive,
CCN(C=O)CC,inactive,inactive,inactive,inactive,inactive,inactive,inactive,,inactive,,inactive,inactive,inactive,inactive,inactive,inactive,,inactive,inactive
CCCCCCCCCCCCCCCC[N+](C)(C)CC,54.6 µM (active),inactive,inactive,inactive,inactive,inactive,inactive,inactive,13.3 µM (active) and 11.6 µM (active),43.8 µM (active),422 nM (active) and 65 nM (active),inactive,inactive,inactive,45.9 µM (active) and inactive,inactive,,,
C=CCCCCCCCCO,inactive,inactive,inactive,inactive,inactive,inactive,inactive,inactive,inactive,inactive,inactive,inactive,inactive,inactive,,inactive,inactive,inactive,inactive

# — PubChem BioAssay (Tox21)
